# Measurements: PubChem BioAssay (NCI)
# This is part of a sample that, as a whole, favours compounds with a hit. Of some 79,000 tested, about 15% had one in any assay. Values without a mark were called inactive. Activity calls are given as the source filed them. Cut-off read from the data, not from the text of the source: active = growth inhibition above about 70%; inactive = the rest.
# Experiments:
# [1] = NCI Yeast Anticancer Drug Screen. Data for the rad50 strain (AID 155);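 note: 0% = growth of vehicle-only cultures of the same strain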; conditions: S. cerevisiae rad50 strain growth inhibition, stronger effect = higher value
# Procedure, shortened: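 A DNA repair-deficient yeast mutant serves as the test organism; compound-induced growth inhibition is calculated against vehicle-treated cells.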
# [2] = NCI Yeast Anticancer Drug Screen. Data for the mec2-1 strain (AID 157); conditions: S. cerevisiae mec2-1 strain, stronger effect = higher value
# Procedure, shortened: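 Readout is yeast growth inhibition, normalised to vehicle-treated controls, in the mec2-1 strain exposed to compound.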
# [3] = NCI Yeast Anticancer Drug Screen. Data for the sgs1 mgt1 strain (AID 161);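 note: 0% = growth of cultures given vehicle only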; conditions: S. cerevisiae sgs1 mgt1 strain, stronger effect = higher value
# Procedure, shortened: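 This yeast growth screen uses a strain with defined DNA-repair lesions; compound-treated growth is compared with vehicle-treated growth.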
# [4] = NCI Yeast Anticancer Drug Screen. Data for the cln2 rad14 strain (AID 165);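 note: 0% = growth equal to vehicle treated cultures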; conditions: S. cerevisiae cln2 rad14 strain, stronger effect = higher value
# Procedure, shortened: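 Relative to vehicle controls, growth inhibition of compound-treated cln2 rad14 yeast was recorded.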
# [5] = NCI Yeast Anticancer Drug Screen. Data for the bub3 strain (AID 167); conditions: S. cerevisiae bub3 mutant strain, stronger effect = higher value
# Procedure, shortened: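 Inhibition values come from growth of compound-treated mutant yeast normalised to vehicle-treated controls.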
# [6] = NCI Yeast Anticancer Drug Screen. Data for the mlh1 rad18 strain (AID 175); conditions: S. cerevisiae mlh1 rad18 strain growth inhibition, stronger effect = higher value
# Procedure, shortened: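 Test agents were incubated with a yeast strain of defined genotype (DNA damage repair defect). Inhibition of growth was derived by comparison with vehicle-exposed cultures.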
# [7] = at 5.0 µM (retest, dose inferred, filed as 0.5)
# [8] = at 50.0 µM (retest, dose inferred, filed as 5.0)
SMILES,"growth inhibition [1, 7]","growth inhibition [1, 8]",growth inhibition ([1]; at 50.0 µM),"growth inhibition [2, 7]","growth inhibition [2, 8]",growth inhibition ([2]; at 50.0 µM),"growth inhibition [3, 7]","growth inhibition [3, 8]",growth inhibition ([3]; at 50.0 µM),"growth inhibition [4, 7]","growth inhibition [4, 8]",growth inhibition ([4]; at 50.0 µM),"growth inhibition [5, 7]","growth inhibition [5, 8]",growth inhibition ([5]; at 50.0 µM),"growth inhibition [6, 7]","growth inhibition [6, 8]",growth inhibition ([6]; at 50.0 µM)
COC(=O)C(=C(c1ccccc1)c1ccccc1)c1ccccc1,3%,-1%,25.8%,0%,4%,23.1%,4%,-1%,52%,0%,4%,43.1%,-2%,-3%,89.6% (active),-3%,7%,35.6%
CC1CCC(C(C)(C)c2ccc(O)cc2)CC1 (configuration not stated),0%,97% (active),97.7% (active),-1%,98% (active),98.2% (active),3%,98% (active),98.8% (active),-6%,96% (active),97.6% (active),-4%,97% (active),98.3% (active),-6%,98% (active),98.3% (active)
COC(=O)c1cc(/C=C/c2ccccc2)on1,-3%,3%,-3.75%,5%,1%,0.55%,2%,8%,10.5%,-4%,-14%,82.2% (active),6%,14%,2.75%,-3%,2%,-9.55%
CC(=O)c1ccc2sc3ccccc3c2c1,-92%,96% (active),96% (active),-45%,72% (active),57.6%,-59%,88% (active),70.2% (active),-52%,86% (active),33.4%,-51%,85% (active),88% (active),-120%,92% (active),88.3% (active)
CC(C)=CN(C)C (tested in a mixture with another compound),-120%,87% (active),93.5% (active),-36%,91% (active),96.7% (active),-42%,89% (active),91.7% (active),-55%,97% (active),98.4% (active),-68%,83% (active),91.2% (active),-113%,95% (active),95.8% (active)
O=C1CSC(=S)N1c1ccc(F)cc1F,8%,86% (active),89.8% (active),-2%,82% (active),22.6%,10%,78% (active),65.2%,-3%,16%,-9%,-3%,84% (active),83.8% (active),3%,89% (active),70.2% (active)
NC(=S)C(=Nc1ccccc1F)Nc1ccccc1F,2%,85% (active),8.4%,-8%,31%,-9.55%,-10%,70% (active),61.6%,-6%,35%,5.55%,-1%,81% (active),32.9%,20%,87% (active),66.2%
C=C1CC(C)(COc2ccc3c(C)c(Cl)c(=O)oc3c2)OC1=O (configuration not stated),23%,95% (active),80% (active),2%,97% (active),68.8%,-2%,95% (active),81% (active),-15%,92% (active),76.8% (active),13%,94% (active),85.8% (active),8%,97% (active),58.6%
C[N+](C)(CCO)Cc1ccccc1,-4%,10%,-19.4%,1%,0%,1.6%,-5%,-37%,11.2%,-1%,2%,-30.6%,8%,39%,74.2% (active),-4%,6%,34%
COCC(O)Cn1cc([N+](=O)[O-])nc1C (configuration not stated),4%,-1%,2.7%,1%,-3%,-5.25%,-1%,2%,-4.8%,0%,-2%,9.45%,-4%,-4%,19.2%,6%,4%,9.4%
CCCC(c1ccc(O)cc1)c1ccc(O)cc1,1%,98% (active),99.5% (active),-5%,99% (active),99.5% (active),-1%,95% (active),99.4% (active),12%,96% (active),99.2% (active),1%,97% (active),99.5% (active),0%,96% (active),99.5% (active)
O=c1[nH]cc(F)c(=O)n1C1CCCCO1 (configuration not stated),30%,41%,46%,16%,34%,49.5%,46%,72% (active),71% (active),46%,49%,12.2%,42%,59%,34.5%,23%,35%,6.85%
O=C1CCCCC1=C(I)I,18%,18%,56.2%,18%,18%,66.5%,13%,13%,68.8%,-4%,-4%,39.8%,2%,2%,74.4% (active),12%,12%,72.2% (active)
Cc1ccc(OS(=O)(=O)c2ccc(Br)cc2)cc1,2%,5%,-6%,-16%,10%,0.05%,8%,19%,-3.65%,9%,6%,-1%,16%,41%,-7%,3%,31%,12.7%
O=[N+]([O-])c1ccc(/C=c2\sc3scc(-c4ccc([N+](=O)[O-])cc4)[n+]3\c2=C/c2ccc([N+](=O)[O-])cc2)cc1,99% (active),99% (active),86.9% (active),100% (active),99% (active),75.5% (active),88% (active),99% (active),97.5% (active),94% (active),99% (active),69.3%,99% (active),99% (active),54.1%,99% (active),99% (active),94.6% (active)
COc1cc(C(c2cc3c(cc2O)OCO3)N2CCN(C(c3cc(OC)c(OC)c(OC)c3)c3cc4c(cc3O)OCO4)CC2)cc(OC)c1OC (configuration not stated),-2%,69%,23.6%,-1%,74% (active),32.9%,-5%,88% (active),28.6%,-6%,93% (active),-35%,-2%,91% (active),6.55%,2%,86% (active),64.1%
O=S(=O)(O)c1ccc2c(c1)C1C(C3C2C2(Cl)C(Cl)=C(Cl)C3(Cl)C2(Cl)Cl)C2(Cl)C(Cl)=C(Cl)C1(Cl)C2(Cl)Cl (configuration not stated),-7%,80% (active),85.9% (active),-8%,94% (active),89.9% (active),-19%,77% (active),81% (active),34%,89% (active),83.7% (active),21%,91% (active),88.6% (active),23%,93% (active),84.4% (active)
CCOC(=O)C(=O)C1CCCCC1=O (configuration not stated),9%,95% (active),98.5% (active),6%,98% (active),98.8% (active),5%,92% (active),98.8% (active),21%,98% (active),98.8% (active),6%,98% (active),97% (active),11%,98% (active),98.8% (active)
Cc1ccccc1NC(=O)C1C(=O)N(c2ccccc2C)C(=O)/C1=N/O (configuration not stated),-21%,3%,-21.4%,3%,4%,2.95%,-4%,-19%,-4.55%,-6%,6%,-26.6%,0%,1%,-5.25%,-1%,-2%,3.65%
